This test has as its system Vero E6 infected with SARS-CoV-2. Kind of test: inhibition of SARS-CoV-2 cytopathic effect; higher = more antiviral protection, active = above 15. As to conditions: 48 h.

From the supplement of paper PMC13380429 come the findings set out here.

Unmarked numbers belong to inactive results.

Regarding `CN(C(=O)CN(CCO)CC(=O)N(C)C(C)(C)Cc1ccccc1)C(C)(C)Cc1ccccc1` [oxethazaine], the “inhibition of SARS-CoV-2 cytopathic effect” value (from here on “inhibition”) is -2.13% (1 nM); -0.95% (8.33 nM); 0.87% (100 nM); -0.57% (833.33 nM); -13.9% (10000 nM).
On to `COc1ccc(CNC(=O)c2cc(-c3cncc(C)c3)ncc2-c2nccs2)nc1OC`, for which the “inhibition” value was 1.93% (1 nM); 4.06% (8.33 nM); 1.64% (100 nM); -9.94% (833.33 nM); 3.12% (10000 nM).
As for `CNC(=O)[C@@H](Cc1ccccc1)N(C)C(=O)[C@@H](Cc1ccc2ccccc2c1)N(C)C(=O)/C=C/CC(C)(C)N` [tabimorelin], the “inhibition” value by setting is: (1 nM) 0.97%; (8.33 nM) -0.49%; (100 nM) -1.39%; (833.33 nM) 2.19%; (10000 nM) 0.56%.
The like results for `CN1[C@@H]2CC[C@H]1C[C@@H](OC(=O)c1cc(Cl)cc(Cl)c1)C2` [bemesetron] were, in that order, -0.2%, 0.56%, 0.85%, 0.1% and 2.26%.
The like results for `C[C@@H]1CCO[C@H]2Cn3cc(C(=O)NCc4ccc(F)cc4F)c(=O)c(O)c3C(=O)N12` [dolutegravir] were, in that order, -0.6%, 1.42%, 4%, 1.93% and 4.1%.
Turning to `CC(C)(C)c1ccc2cc(C#N)c(C#N)cc2c1`, the “inhibition” value is 0.02% (1 nM); 1.71% (8.33 nM); -1.56% (100 nM); 0.05% (833.33 nM); -3.93% (10000 nM).
In the case of `C[S+](C)CC[C@H](N)C(=O)O` [cabagin], the “inhibition” value by setting is: (1 nM) -1.01%; (8.33 nM) -0.84%; (100 nM) -0.11%; (833.33 nM) 0.92%; (10000 nM) 0.96%.
For the compound `CC(CCc1ccccc1)NC(C)C(O)c1ccc(O)cc1` (stereo not given) [buphenine], the “inhibition” value was 1.42% (1 nM); 1.45% (8.33 nM); -1.15% (100 nM); -0.63% (833.33 nM); -2.78% (10000 nM).
As for `CCCCc1cc2ccccc2c(OCCN(C)C)n1` [dimethisoquin], the “inhibition” value is 0.87% (1 nM); 1.84% (8.33 nM); -0.28% (100 nM); 0.5% (833.33 nM); -2.53% (10000 nM).
Consider `COc1ccc(Nc2nccc(NCCO)n2)cc1` [cardiogenol-C], for which the “inhibition” value (1 nM) was 0.83%; the “inhibition” value (8.33 nM) is -0.02%; the “inhibition” value (100 nM) is -0.4%; the “inhibition” value (833.33 nM) is 0.3%; the “inhibition” value (10000 nM) was 1.2%.
For `Oc1ccnc2cc(Cl)ccc12` [chloroxoquinoline], the “inhibition” value by setting is: (1 nM) -2.22%; (8.33 nM) 0.71%; (100 nM) 0.09%; (833.33 nM) -0.05%; (10000 nM) 1.04%.
Take `N=C1N[C@H]2[C@H](CS[C@H]2CCCCC(=O)O)N1` [2-iminobiotin]: the “inhibition” value is -0.5% (1 nM); 1.48% (8.33 nM); -1.14% (100 nM); -2.01% (833.33 nM); -2.17% (10000 nM).
The like results for `C=C1C(=O)[C@]23[C@H](O)[C@H]1CC[C@H]2[C@@]12CO[C@]3(O)[C@@H](O)[C@@H]1C(C)(C)CC[C@@H]2O` [Oridonin (Isodonol)] were, in that order, -0.74%, 1.14%, 0.8%, 3.78% and 43.5% (active).
For `NS(=O)(=O)c1cc(-c2nnn[nH]2)c(NCc2cccs2)cc1Cl` [azosemide] the same measures were 2.38%, -0.55%, 3.16%, 9.99% and -3.43%.
The like results for `CC(Oc1ccc(O)cc1)(P(=O)(O)O)P(=O)(O)O` were, in that order, -3.21%, -1.85%, 3.91%, -1.36% and -1.37%.
For `C#Cc1cccc(Nc2ncnc3cc(OC)c(OCCCCCCC(=O)NO)cc23)c1`, the “inhibition” value runs as follows: (1 nM) 1.1%; (8.33 nM) 5.38%; (100 nM) -0.94%; (833.33 nM) -6.89%; (10000 nM) -28%.
The like results for `Cc1cc(-c2cc(OC(=O)c3ccccc3)ccc2Cl)cc2nnc(Nc3ccc(OCCN4CCCC4)cc3)nc12` were, in that order, -2.62%, 2.55%, 2.44%, 1.14% and 2.17%.
The like results for `CN1CCC2=C(C1)C(c1ccccc1)c1ccccc12` (stereo not given) [phenindamine] were, in that order, -1.14%, -0.54%, 0.73%, 2.57% and 1.5%.
The like results for `Nc1nccc(-c2c(-c3ccc(F)cc3)ncn2C2CCCCC2)n1` were, in that order, 3.7%, 3.92%, -2.24%, -0.2% and 1.35%.
Consider `CC1(C)CCC(C)(C)c2cc(Cn3cccn3)c(/C=C/c3ccc(C(=O)O)cc3)cc21` [palovarotene], for which the “inhibition” value by setting is: (1 nM) 3.77%; (8.33 nM) 1.22%; (100 nM) 1.2%; (833.33 nM) 0.58%; (10000 nM) 2.48%.
For `CC(C)(O)C(Cl)(Cl)Cl` [chlorobutanol] the same measures were 0.34%, 1.76%, 0.44%, 1.86% and -2.07%.
